Laboratory results reported in PubChem BioAssay (NCATS).
Inconclusive results are not listed. A number with no mark means an inactive call. Calls of active or inactive are those of the source. Calls follow the shape of the dose curve; as a rule, active = well fitted inhibition curve with a large enough effect; inconclusive = small, poorly fitted or top-dose-only effect; inactive = flat fitted curve, though single readings scatter.

Each compound was assayed against Calcium and integrin-binding protein 1 (Homo sapiens) (UniProt Q99828) (assay: Primary qHTS for Identification of Calcium Integrin Binding Protein 1 (CIB1) Competitor (AID 1508620; as to activity change, negative = inhibition: top concentration of the series differs between compounds)). Conditions: CIB1-GST / FITC-alphaIIb peptide fluorescence polarization; series mostly up to 114 µM; activity change, negative = inhibition: at the top concentration.
Sequence of Calcium and integrin-binding protein 1 (Homo sapiens) (Q99828 whole entry, looked up): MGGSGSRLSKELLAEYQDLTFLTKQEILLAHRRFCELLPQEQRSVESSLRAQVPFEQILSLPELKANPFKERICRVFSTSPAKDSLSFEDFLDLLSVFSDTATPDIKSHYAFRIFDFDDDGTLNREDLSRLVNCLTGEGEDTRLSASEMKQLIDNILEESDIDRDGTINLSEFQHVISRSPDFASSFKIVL
Summary of the method: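 Fluorescence polarization competition: GST-tagged CIB1 (1 uM final) preincubated with compound 15 min at room temperature, then FITC-labelled alphaIIb peptide (100 nM final) added. After 15 min at room temperature, polarization read at Ex 480/Em 540.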
% is scaled to controls: 0 for no effect and ±100 for the full control effect; potency is read from the fitted curve at half-maximal effect.

Row | SMILES | activity change, negative = inhibition | Potency
1 | Cc1cc(NS(=O)(=O)c2ccc3c(c2)CCC(=O)N3)ccc1F | 1.56% | –
2 | C#CCOc1ccc(-c2nnc3n2N=C(c2ccc(OC)c(OCC(C)=O)c2)CS3)cc1 | 17.2% | –
3 | CCCC(C)NC(=O)Cn1nc(-c2ccc(C)cc2)ccc1=O (stereo not given) | 1.66% | –
4 | Cc1ccc2nc(NC3=NC4(CCCC4)C4=C(CCCC4=O)N3)oc2c1 | -16% | –
5 | COc1ccc(C2c3c(ncn(CCN4CCOCC4)c3=N)Oc3ccc4ccccc4c32)cc1OC (stereo not given) | 6.83% | –
6 | CN1CCN(c2ccc(NC(=O)c3cccs3)cn2)CC1 | -14.8% | –
7 | Nc1ccc(S(=O)(=O)N2CCN(S(=O)(=O)c3ccc4c(c3)OCCO4)CC2)cc1 | 5.39% | –
8 | O=C(Nc1ccc(Cl)c(Cl)c1)Nc1ccnc(-c2ccncc2)n1 | 0.417% | –
9 | Cc1cc(-c2nnc3n2CCCCC3)c(C)n1-c1ccccn1 | -4.95% | –
10 | C#CCOc1ccc(C(C)=O)cc1-c1nnc2n1N=C(c1ccc(OC)c(O[C@@H]3CCOC3)c1)CS2 | -1.87% | –
11 | COc1ccc(C(=O)N(Cc2cccs2)Cc2cccs2)c(O)c1 | -0.161% | –
12 | Cc1c(-c2ccccc2)no[n+]1[O-] | 1.51% | –
13 | O=C(Nc1ccc(-c2cn[nH]c2)cc1)Nc1nnc(-c2ccncc2)s1 | -3.7% | –
14 | O=S1(=O)N=C(OCc2ccccc2)c2ccccc21 | -4.07% | –
15 | CC(=O)Nc1sc2c(c1-c1ccc(F)cc1)CCNC2 | 4.45% | –
16 | COc1cccc(C2c3c(ncn(-c4ccccc4)c3=N)Oc3ccc4ccccc4c32)c1 (stereo not given) | – | inactive
17 | COc1cccc(C2c3c(ncn(-c4ccncc4)c3=N)Oc3ccc4ccccc4c32)c1 (stereo not given) | 5.23% | –
18 | Cc1ccccc1S(=O)(=O)N1CCN(S(=O)(=O)c2ccc3c(c2)OCCO3)CC1 | -3.54% | –
19 | Fc1cccc(CNc2ncnc3ccc(-c4cccc(Cl)c4)cc23)c1 | -1.5% | –
20 | CN(C)S(=O)(=O)c1ccc(-c2nc(NCc3ccc(-c4ccnc(C(F)(F)F)c4)cc3)c3ccccc3n2)cc1 | 12.4% | –

Row | SMILES | activity change, negative = inhibition | Potency
21 | O=S(=O)(Nc1ccccc1)c1ccc(O)c2ncccc12 | -4.49% | –
22 | Cc1cc2c(s1)c1cnn(Cc3ccc(F)c(Cl)c3)c(=O)c1n2C | 0.767% | –
23 | COc1ccc(C2Nc3ccccc3C(=O)N2Cc2ccncc2)cc1COc1ccc(NC(C)=O)cc1 (stereo not given) | -4.08% | –
24 | Cc1ccc(S(=O)(=O)Nc2ccc(C(=O)Nc3nc(-c4ccc(Cl)cc4)cs3)cc2)cc1 | 2.21% | –
25 | CC(C)(C)OC(=O)N1CCC(c2ccc(NCc3ccc(-c4ccc(C#N)cc4)o3)cc2)CC1 | -0.84% | –
26 | N#CN1CCC(NS(=O)(=O)c2ccc(F)cc2)CC1 | 1.09% | –
27 | O=S(=O)(Nc1cccc2cccnc12)c1ccccc1O | -9.56% | –
28 | COc1cccc(-c2csc(N3CCC(C(N)=O)CC3)n2)c1 | -0.068% | –
29 | COc1ccc(OC)c(-c2nnc3n2N=C(c2ccc(OC)c(OC)c2)CS3)c1 | -9.04% | –
30 | Cc1ccnc(NC(=S)N2CCN(c3ccc(Cl)c(Cl)c3)CC2)c1 | -8.7% | –
31 | CCOc1ccc(CCN(C)C(=O)c2cc3sccc3n2Cc2ccccc2)cc1OCC | 6.47% | –
32 | COc1ccc(C2Nc3ccccc3C(=O)N2Cc2ccco2)cc1 (stereo not given) | -5.79% | –
33 | O=C(COC(=O)CNC(=O)C1CCCCC1)Nc1cc(C(F)(F)F)ccc1Cl | -3.04% | –
34 | Cc1ccc(OCCn2c(CCNC(=O)c3ccc(C)cc3)nc3ccccc32)cc1 | 15.1% | –
35 | Cc1noc(Nc2sc3c(c2-c2nc4ccccc4s2)CCNC3)n1 | 2.87% | –
36 | O=C(Cc1ccc(Cl)c(Cl)c1)Nc1ccc(S(=O)(=O)O)cc1 | -15.7% | –
37 | O=Cc1c(-c2ccccc2)no[n+]1[O-] | – | 50.1 µM (active)
38 | Cc1ccc(-c2ccc(=O)n(CCN)n2)cc1 | 0.435% | –
39 | Cc1ccc(OCCn2c(CCNC(=O)Cc3ccccc3)nc3ccccc32)cc1 | 26.5% | –
40 | Cn1ccc2cc(-c3ccc4ncnc(NCc5cccs5)c4c3)ccc21 | 6.55% | –
